MPTP block – mitochondrial permeability transition pore inhibitors, primary screen, biochemical, isolated mouse mitochondria, absorbance | Ca2+ swelling absorbance, 30 min | inhibition, % at 10 µM | 360,000 tested, 1.4% active;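 active = inhibition of 50% or more, scaled per plate between neutral and stimulator controls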;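 note: 0% = DMSO wells given calcium and 100% = 1 mM EGTA wells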
CRFBP-R2 agonist – agonists of CRF-BP/CRF-R2 complex, primary screen, cell-based, HEK293, calcium dye fluorescence, uHTS. CRF-binding protein / CRF receptor 2 complex (human). calcium dye fluorescence (FLIPR); percent of saturating CRF peptide response. activation, % at 13.2 µM. 350,000 tested, 0.46% active. AID 588473, 2011;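 active = activation of at least 50%, plus an integration ratio under a set limit after plate pattern correction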;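 note: plate controls were neutral control wells without compound for no effect and CRF at EC100 for full effect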
ANO1 block – TMEM16A chloride channel inhibitors, primary screen, cell-based, HTS | normalized B-score (activity score, 25-100; higher = stronger inhibition) at 10 µM | Anoctamin-1 (Mus musculus), Q8BHY3 | HEK293 TMEM16A/YFP iodide influx fluorescence, ionomycin | 310,000 tested, 1.2% active;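 active = ratio plate-corrected score three or more library SD toward inhibition, starting fluorescence score within five deviations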;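 note: score derived from kinetic fluorescence span divided by baseline fluorescence per well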
Target sequence (Q8BHY3 whole entry, looked up): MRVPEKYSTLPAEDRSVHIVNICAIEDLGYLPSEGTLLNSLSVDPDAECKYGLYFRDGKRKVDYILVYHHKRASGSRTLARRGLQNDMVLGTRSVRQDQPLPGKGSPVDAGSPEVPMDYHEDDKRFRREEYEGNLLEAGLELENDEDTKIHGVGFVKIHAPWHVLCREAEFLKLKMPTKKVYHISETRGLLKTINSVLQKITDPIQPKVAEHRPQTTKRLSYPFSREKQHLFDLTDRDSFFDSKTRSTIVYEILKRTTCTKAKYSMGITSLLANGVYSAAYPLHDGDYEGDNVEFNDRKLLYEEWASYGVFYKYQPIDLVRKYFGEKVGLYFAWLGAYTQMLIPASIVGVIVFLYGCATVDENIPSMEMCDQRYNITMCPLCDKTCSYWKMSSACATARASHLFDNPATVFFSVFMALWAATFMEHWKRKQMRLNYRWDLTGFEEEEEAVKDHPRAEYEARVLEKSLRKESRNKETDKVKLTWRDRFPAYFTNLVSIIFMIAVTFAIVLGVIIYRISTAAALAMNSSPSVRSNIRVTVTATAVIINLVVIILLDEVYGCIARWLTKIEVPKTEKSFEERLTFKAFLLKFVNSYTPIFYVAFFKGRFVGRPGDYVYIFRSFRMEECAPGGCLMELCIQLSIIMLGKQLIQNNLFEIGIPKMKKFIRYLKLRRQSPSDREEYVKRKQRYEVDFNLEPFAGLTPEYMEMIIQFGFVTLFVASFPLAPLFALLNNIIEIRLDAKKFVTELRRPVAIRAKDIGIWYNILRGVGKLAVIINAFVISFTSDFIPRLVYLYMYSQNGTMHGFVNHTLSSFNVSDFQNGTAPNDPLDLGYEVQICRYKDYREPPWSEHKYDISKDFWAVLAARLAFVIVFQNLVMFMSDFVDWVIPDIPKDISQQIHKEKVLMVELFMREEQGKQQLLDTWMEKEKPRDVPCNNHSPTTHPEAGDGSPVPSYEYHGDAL
CRFR2-BP antag – antagonists of CRF-BP/CRF-R2 complex, primary screen, cell-based, HEK293, calcium dye fluorescence, uHTS. 350,000 tested, 0.59% active. CRF-induced calcium fluorescence. inhibition, % at 11.8 µM. AID 588475, 2011;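 active = inhibition of the ligand-induced calcium signal above about 50% at the single tested concentration, limit read from the data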
NR3A LBD binder – binders of NR3A ligand-binding domain, primary screen, biophysical, differential scanning fluorimetry, uHTS | 340,000 tested, 2.5% active | Glutamate receptor ionotropic, NMDA 3A (GRIN3A) ligand-binding domain | NR3A LBD differential scanning fluorimetry, Tm shift; 0% = protein alone, 100% = glycine-bound protein | Tm shift relative to glycine control, % at 25 µM;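 active = melting temperature shift of at least 10% of the positive control shift, at one fixed dose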
TMEM16A act – TMEM16A chloride channel activators or potentiators, primary screen, cell-based, HTS. Anoctamin-1 (Mus musculus), Q8BHY3. HEK293 TMEM16A/YFP-H148Q/I152L, iodide quench fluorescence; hits give low values. B-score at 10 µM. 340,000 tested, 0.3% active. AID 623877, 2012;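 active = fluorescence-ratio B-score plate-corrected deviation score at least 3 library SD below zero, with starting fluorescence score within 5 deviations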;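 note: channel opened by trigger with iodide after compound preincubation; score built on the fluorescence ratio of max minus min over baseline; more negative score means more quench and so TMEM16A activation or potentiation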
The depositor's hits bear a star; i = inactive; · = not tested or not shown. Compounds with a hit are over-represented: about 5.1% of the library has one in this group of screens.

SMILES	MPTP block	CRFBP-R2 agonist	ANO1 block	CRFR2-BP antag	NR3A LBD binder	TMEM16A act
CCOC(=O)c1c(S(=O)(=O)Nc2ccccc2OCC)c(C)n(C)c1C	-0.3	-0.6	i	6.8	-1.5	i
COc1ccc(NC(=O)C2C(c3ccccc3)C2(Cl)Cl)c(OC)c1 (configuration not stated)	2.9	-0.2	i	9.4	-1.4	i
O=C(CSc1ccc(Cl)cc1)N1N=CCC1c1ccccc1 (configuration not stated)	2.4	-1.6	i	-2.8	-1.3	i
COc1cccc(OC)c1NC(=O)c1ccc(-c2cc(Cl)ccc2Cl)o1	-0.9	·	·	·	·	·
Cc1c(C(=S)Nc2ccccc2)cnn1-c1ccccc1	0.6	0.5	i	-6.1	14.8*	i
O=C(COC(=O)c1c[nH]c2ccccc12)Nc1ccc(F)cc1	-0.8	14.6	·	-3.3	0.3	i
COc1ccc(S(=O)(=O)N(Cc2ccc(OC)c(OC)c2)Cc2ccco2)cc1	20.4	-1.3	25*	21.3	0.0	i
O=C(Nc1ccc(Cl)cn1)c1ccc(-c2cc(Cl)ccc2Cl)o1	49.4	3.8	i	-5.4	16.4*	i
CC(=O)c1ccc(-n2c(SCC(=O)c3c[nH]c4ccccc34)nc3ccccc3c2=O)cc1	5.2	-0.9	i	-8.8	16.0*	i
CS(=O)(=O)N1CCc2cc(C(=O)Nc3cccc([N+](=O)[O-])c3)ccc21	-1.1	-2.6	i	-8.2	30.8*	i
CCOC(=O)C1CCN(S(=O)(=O)c2cccc(-c3cn4cc(Cl)ccc4n3)c2)CC1	-4.6	0.7	i	10.2	-1.3	-21.1*
CCCCn1c(O)c(/C=C2\C=NN=C2c2ccccc2)sc1=S	13.3	0.0	i	10.4	25.6*	i
COc1ccc(/C=N/NC(=O)c2cccc([N+](=O)[O-])c2)c2ccccc12	1.4	-1.7	i	-0.2	33.7*	i
CCCc1ccccc1OCCNS(=O)(=O)c1cc2c(cc1C)OCC(=O)N2	9.7	0.1	i	-6.0	-3.7	i
COc1cccc(C(=O)Nc2ccc3ccccc3c2)c1	1.8	-0.1	i	2.3	30.4*	i
CCOC(=O)c1c(-c2ccccc2)csc1N1C(=O)Nc2ccccc2N1O	2.7	2.0	i	-3.7	-1.7	i
COc1ccc(/C=C2\SC(=S)N(CCCC(=O)NNC(=O)c3ccccc3O)C2=O)cc1	4.4	0.0	i	-24.3	6.4	i
CCNC(=O)COC(=O)c1ccc(-c2nc3ccccc3s2)s1	-0.2	-0.2	i	3.1	-4.6	i
Cn1c(N)c(C(=O)COC(=O)c2cc(C3CC3)nc3ccccc23)c(=O)n(Cc2ccccc2)c1=O	-0.4	3.1	i	-0.6	17.9*	i
CCCCCCn1c(O)c(/C=C2\C=NN=C2c2ccccc2)sc1=S	43.6	-1.6	i	-21.0	35.2*	i
O=C(COC(=O)c1c2c(nc3ccccc13)/C(=C\c1cccs1)CCC2)Nc1ccccc1	8.2	1.0	i	-1.0	16.8*	i
CC(=O)N1CCc2c(sc(NC(=O)c3ccc([N+](=O)[O-])o3)c2C(N)=O)C1	3.1	2.8	·	2.2	·	·
c1cncc(-c2ccc3ncnc(NCc4cccs4)c3c2)c1	1.7	0.1	·	-0.3	1.0	i
CCC1CCCCN1S(=O)(=O)c1ccc(C(=O)Nc2nnc(-c3cccs3)o2)cc1 (configuration not stated)	-26.9	41.7	25*	0.2	-5.2	i
CCc1cc(=O)oc2cc(C)cc(OCC(=O)NCCCN3CCOCC3)c12	0.0	0.2	i	8.9	0.1	i
SMILES	MPTP block	CRFBP-R2 agonist	ANO1 block	CRFR2-BP antag	NR3A LBD binder	TMEM16A act
Fc1ccc(Nc2ccnc(Nc3ccc(F)cc3)n2)cc1	40.6	3.2	i	-57.1	55.4*	i
Cc1cc(Cl)ccc1OCCCC(=O)N1CCN(S(=O)(=O)c2ccccc2)CC1	0.3	5.5	i	4.1	-1.7	i
C[C@@H]1CN([C@H](C)CO)C(=O)CCCn2nncc2CO[C@H]1CN(C)S(C)(=O)=O	1.3	0.5	·	-18.7	·	·
C=CCNC(=O)COC(=O)c1ccc(Cl)c(S(N)(=O)=O)c1	-1.1	-2.6	i	-0.5	1.2	-29.5*
Cc1ccc(Oc2ccc(C(=O)NC3CCSC3=O)cn2)cc1 (configuration not stated)	-2.9	-0.6	i	-3.2	11.0*	i
COCCn1cnc2c(c1=O)c1nc3ccccc3nc1n2/N=C/c1cccc(OC)c1	4.8	-0.5	i	56.9*	2.9	i
CC1CN(C(=O)COC(=O)c2ccccc2O)CC(C)O1 (configuration not stated)	-2.2	0.3	i	12.6	-3.8	i
Cc1cccc(OCCC(=O)OCC(=O)Nc2c(C)nn(-c3ccccc3)c2C)c1	-0.7	-3.1	i	15.8	2.0	i
Cc1ccc(NC(=S)NNC(=O)c2ccccc2O)c(C)c1	34.4	8.4	100*	10.2	-13.5	i
CC(=O)N1CCCc2cc(S(=O)(=O)N3CCCC(C(=O)N4CCN(c5cc(C)ccc5C)CC4)C3)ccc21 (configuration not stated)	19.2	-1.3	25*	18.2	-2.6	-4.91*
Cc1nc2c(N=Nc3ccccc3F)c(N)nn2c(N)c1C#N	-1.7	-3.5	i	6.9	15.0*	i
CC(=O)N1C[C@H]2CON(C)[C@H]2C[C@H]1c1cccc(-c2ccccc2C)c1	-1.3	3.4	·	-9.1	-3.1	·
c1ccc(-c2noc(C3CCCCC3)n2)nc1	-1.2	-1.4	i	-8.1	1.2	i
CC(C)c1cc(-c2cc(C(=O)NCc3ccccc3)on2)nc(NCC2CC2)n1	0.4	96.0*	100*	-39.8	-2.4	-6.57*
COc1ccccc1CNc1cc(CSc2ccc(Cl)cc2)nc(C)n1	-4.0	2.5	25*	15.3	-6.4	i
Cc1ccccc1-c1nc(-c2ccc(NC(=O)c3ccc(Br)o3)cc2)no1	4.1	-1.9	i	-21.4	28.9*	i
Cc1cccc(N(C(=O)c2csnn2)C(C(=O)NCc2ccccc2)c2cccs2)c1 (configuration not stated)	-0.3	0.3	i	6.3	-0.6	i
CCCCNC(=O)Nc1ccccn1	-3.9	-0.9	i	14.2	12.3*	i
COc1ccccc1NC(=O)COC(=O)c1cc([N+](=O)[O-])ccc1N1CCCC1	-0.7	0.9	·	19.0	-9.9	i
CCOC(=O)c1c(-c2ccccc2)csc1NC(=O)CSc1nc(C)cc(C)n1	11.8	-0.6	i	26.7	-0.2	i
COc1ccc(NC(=O)CCCC2CCCCC2)cc1S(=O)(=O)N1CCCCC1	5.5	-1.9	i	64.4*	-1.6	i

Assay outcomes as filed in PubChem BioAssay.
